In the library only some 7.4% were active in any assay of this set; here they are far more common.
SMN2 splice up: qHTS Assay for Enhancers of SMN2 Splice Variant Expression. 210,000 tested, 2.8% active. Potency, µM (titrated, usually from 46.1 µM), inactives show at the highest dose activity change, positive = activation, most hits filed as activators. AID 1458, 2008. HEK293 SMN2-luciferase splicing reporter, luminescence, 30-36 h; also: % of control where 0% means no effect; nearly all actives have a fitted effect of over 55% in size
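HEK293 cells carry an SMN2 minigene-luciferase reporter in which exon 7 inclusion puts luciferase in frame. Cells were seeded at 2000 cells/well, attached for 10-12 hours, then exposed to compounds for 30-36 hours at 37C before ONE-Glo luminescence.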
NPC1 promoter act: qHTS Assay for NPC1 Promoter Activators | Huh7 NPC1 promoter luciferase reporter, 24 h | Potency, µM (highest dose often 9.22 µM), inactives show at the top dose activation, usual class: activators | 320,000 tested, 2.4% active | AID 485313, 2010; also: % of control where 0% means no effect; nearly all actives have a fitted effect of over 60% in size
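Huh7 reporter cells (NPC1 promoter driving luciferase) are dosed with compound for 24 h at 37 °C, 5% CO2; luciferase detection reagent is then added and luminescence measured after 10 min at ambient temperature.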
FLuc modulator: qHTS profiling assay for firefly luciferase inhibitor/activator using purifed enzyme and Km concentrations of substrates (counterscreen for miR-21 project). Luciferin 4-monooxygenase (Photinus pyralis), P08659. purified FLuc, Km substrates, luminescence inhibition. Potency, µM (top dose mostly 57.5 µM), for the others: at the highest dose activity change, negative = inhibition, usual class: inhibitors. 360,000 tested, 6.9% active;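 also: plate controls were vehicle for no effect and reference inhibitor for full effect; nearly all actives have a fitted effect of over 55% in size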
Target sequence (P08659 whole entry, looked up): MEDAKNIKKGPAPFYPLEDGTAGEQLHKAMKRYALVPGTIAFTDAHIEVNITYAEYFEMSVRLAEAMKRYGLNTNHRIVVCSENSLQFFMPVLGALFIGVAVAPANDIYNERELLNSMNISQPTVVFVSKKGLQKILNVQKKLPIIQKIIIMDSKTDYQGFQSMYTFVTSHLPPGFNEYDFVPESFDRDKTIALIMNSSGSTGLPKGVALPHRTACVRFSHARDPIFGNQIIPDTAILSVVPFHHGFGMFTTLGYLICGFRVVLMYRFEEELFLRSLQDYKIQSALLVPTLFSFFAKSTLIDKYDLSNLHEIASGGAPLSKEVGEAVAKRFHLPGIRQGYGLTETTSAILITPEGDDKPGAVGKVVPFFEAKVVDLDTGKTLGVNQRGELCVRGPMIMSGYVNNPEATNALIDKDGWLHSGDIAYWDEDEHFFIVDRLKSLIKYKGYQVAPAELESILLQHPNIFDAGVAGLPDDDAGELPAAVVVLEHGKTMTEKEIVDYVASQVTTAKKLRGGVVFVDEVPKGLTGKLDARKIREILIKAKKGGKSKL
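Purified P. pyralis luciferase (10nM final) with 10uM D-luciferin and 10uM ATP (Km levels) in 50mM Tris acetate pH 7.5, 10mM Mg acetate, 0.01% Tween-20, 0.05% BSA; qHTS 6-point titration, ~60 µM downward; luminescence read.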
ELG1 genotox: qHTS screen for small molecules that induce genotoxicity in human embryonic kidney (HEK293T) cells expressing luciferase-tagged ELG1; HEK293T ELG1-luciferase reporter, luminescence, 16 h; Potency, µM (series often up to 46 µM), for inactives: top-dose activity change, positive = activation, most hits filed as activators; 330,000 tested, 1.3% active; AID 504466, 2011; also: % of control where 0% means no effect; nearly all actives have a fitted effect of over 60% in size
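Genotoxic stress is detected as increased luminescence from luciferase-tagged ELG1 in HEK293T cells, measured with ONE-Glo after a 16 hr treatment at 37 °C.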
Rab9 promoter act: qHTS Assay for Rab9 Promoter Activators | Potency, µM (doses to about 9.22 µM), inactives show top-dose activation, negative = inhibition, usual class: activators | 320,000 tested, 2.8% active | Huh7 Rab9 promoter-luciferase reporter, luminescence, 24 h; also: % of control where 0% means no effect; nearly all actives have a fitted effect of over 60% in size
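Cells were plated at 1500 per well in reduced-serum medium with 10% FBS and left 2 h. Compound in DMSO was then added for 24 h at 37 °C. Reporter signal was read by luminescence after 10 min with luciferase detection reagent.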
* marks the source's active call; other numbers are inactive results; ? = inconclusive; . = not tested or not shown; [ ] = dose if it differs, or a comment. Calls follow the shape of the dose curve; as a rule, active = well fitted curve in the direction sought with a large enough effect; inconclusive = small, poorly fitted or top-dose-only effect, or another doubt; inactive = no such curve, though single readings can be large; an effect the other way counts as inactive or inconclusive. Potency is read from the fitted curve at half-maximal effect.

SMILES | SMN2 splice up | NPC1 promoter act | FLuc modulator | ELG1 genotox | Rab9 promoter act
COc1cc(OC)cc(C(=O)Nc2nnc(NC(=S)Nc3ccccc3)s2)c1 | 12.1% | -2.0% | -0.8% | -5.4% | -2.3%
COc1ccc(Cn2c(-c3ccc(OC)cc3)nc3ccccc32)cc1 | -37.5% | -1.6% | ? | -4.3% | -2.4%
COc1ccc(NC(=S)NC(=O)c2ccccc2)cn1 | . | ? | 13.5µM* | ? | 1.78µM*
CC1=C(C(=O)N2CCN(c3cccc(C)c3C)CC2)C2(CCCCC2)OC1=O | -5.1% | . | -1.8% | . | .
CCn1nnc2cc(C(=O)Nc3ccc(Br)cc3F)ccc21 | . | . | -4.1% | . | .
O=C(N=C1SCC(=O)N1c1ccccc1Cl)c1ccccc1 | 12.6µM* | ? | ? | ? | 2µM*
COc1ccc(OC)c(Nc2ccc(Nc3cc(OC)ccc3OC)nn2)c1 | -13.1% | -1.4% | 2.6% | -2.8% | -2.0%
CCC(=O)N1CCN(c2ccc(NC(=O)c3ccco3)cc2)CC1 | . | 25.1% | ? | ? | 28.7%
COc1ccc(-c2cc3cc4c(cc3cn2)OCO4)cc1 | . | . | . | 0.731µM* | .
Cc1cccc(N/C=C/C(=O)c2cccs2)c1C | 2µM* | 29.2% | 0.338µM* | 1.84µM* | ?
Cc1ccc(CNC(=O)c2ccc3c(=O)n(-c4ccccc4)c(=O)[nH]c3c2)cc1 | -8.4% | . | 0.9% | . | .
C(#Cc1ccc2c(c1)COc1c3ccccc3nn1-2)c1ccccc1 | . | ? | 12µM* | ? | ?
Cc1ccc(C(=O)/C=C/Nc2ccccc2C(N)=O)o1 | 11.2µM* | . | 5.36µM* | . | .
CC1CCCC(C)N1C(=O)c1cc(-c2ccc3c(c2)OCO3)on1 (stereo not given) | . | 2µM* | 10.7µM* | -1.5% | 2µM*
COc1ccc(C(=O)Nc2ccccc2C(=O)NC(Cc2ccc(O)cc2)C(=O)NNC(=O)c2ccccc2)cc1 (stereo not given) | 22.2% | -1.2% | 4.78µM* | -5.1% | 0.4%
C=CCOC(=O)N[C@@H](CC(C)C)/C(C(=O)OC)=C(\C)NCc1ccccc1 | 5.3% | . | . | . | .
O=C1CCC(C(=O)Nc2ccc(Cl)cc2)N1 (stereo not given) | . | -2.7% | 7.2% | 2.3% | 9.2%
S=C(c1ccc(-c2ccc(Cl)cc2)o1)N1CCCCC1 | 5.01µM* | 1.26µM* | 1.07µM* | 2.59µM* | 1.41µM*
O=C(NCCCCNC(=O)c1ccccc1Cl)c1ccccc1Cl | . | -3.4% | 6.5% | 0.5% | 4.9%
COc1ccc(-c2cnnc(N/N=C/c3ccc(O)c(O)c3)n2)cc1 | ? | -12.8% | 2.69µM* | 11.7% | -9.4%
O=C(CN1CCN(S(=O)(=O)c2ccccc2)CC1)Nc1ccc(N2CCOCC2)cc1 | -34.7% | -0.3% | 4.6% | 0.8% | -5.4%
C(=N\Nc1nc2ccccc2[nH]1)/c1cccc2cccnc12 | . | 25.7% | 0.426µM* | ? | -15.1%
O=C1CCC=C1C(O)c1ccc(Cl)cc1 (stereo not given) | 3.8% | . | . | . | .
Cc1ccc(-n2c(SCc3ccccc3F)nc3[nH]ncc3c2=O)cc1Cl | . | . | 0.4% | . | .
Cc1ccc(-n2cc(CN3CCN(Cc4nccn4C)CC3)c(-c3ccc(F)cc3)n2)cc1 | . | -3.9% | ? | -5.2% | -5.2%
SMILES | SMN2 splice up | NPC1 promoter act | FLuc modulator | ELG1 genotox | Rab9 promoter act
Cc1nc2cc(-c3cccc(F)c3)nn2c(C)c1CCC(=O)N1CCN(c2ccccn2)CC1 | . | 1.3% | -8.7% | -3.6% | -3.1%
CC1CCc2c(sc(/N=C/c3ccco3)c2C(N)=O)C1 (stereo not given) | . | ? | 5.36µM* | ? | 28.1%
CCCCOc1ccc(C(=O)Nc2onc3c2CCCC3)cc1 | 22.4µM* | . | 1.69µM* | . | .
COc1ccccc1-c1cc(C(=O)Nc2cccnc2Cl)no1 | . | -0.6% | -1.4% | 8.8% | -3.5%
Oc1ccc(/C=N/NC(=S)N/N=C/c2ccc(O)cc2)cc1 | ? | 21.3% | 0.19µM* | ? | 26.1%
COc1cc(C(=O)Nc2nc3ccccc3[nH]2)ccc1OC(F)F | . | 1.41µM* | 10.7µM* | ? | 2.82µM*
O=C(Nc1ccc(S(=O)(=O)N2CCOCC2)cc1)c1ccc([N+](=O)[O-])o1 | . | -1.1% | -2.5% | -0.6% | -41.6%
CN1[C@@H](c2ccccc2)CC(=NO)C[C@H]1c1ccccc1 | -6.0%[9.22 µM] | . | . | . | .
COC(=O)c1ccc(CSC2=NCCS2)cc1 | 17.8µM* | ? | ? | ? | ?
Cc1ccccc1C(=O)NCCOc1ccccc1Cl | . | 0.631µM* | 8.49µM* | 5.8µM* | 0.562µM*
CCOC(=O)c1ccc(NC(=O)Cc2coc3cc(C)cc(C)c23)cc1 | -14.0% | . | 0.9% | . | .
COc1cc2oc3ccccc3c(=O)c2cc1OC | . | ? | ? | ? | 5.3%
COc1ccc(C=Nc2ccc3[nH]ncc3c2)c(O)c1 | -7.9% | 4.9% | 6.75µM* | -7.7% | -0.6%
O=C(Nc1ccccc1Br)C(Cc1ccccc1)NS(=O)(=O)c1cccc2nsnc12 (stereo not given) | 4.3% | . | 2.5% | . | .
COc1ccc(-c2nn(C)c3sc(C(=O)N4CCN(c5cccc(C)c5C)CC4)cc23)cc1OC | -6.3% | . | -2.8% | . | .
Fc1ccc(NC(=S)Nc2nccs2)cc1 | ? | ? | 21.3µM* | 5.6% | 3.55µM*
Nc1ccc2nc(SCC(=O)c3ccccc3)sc2c1 | . | 0.8% | ? | 21.1% | 10.9%
Cc1ccc2c(c1)N=C(c1ccccc1)CC(C(Cl)Cl)=N2 | . | ? | 8.49µM* | ? | 3.16µM*
Cc1ccc(OCC(=O)Nc2ccccc2-c2ccccc2)cc1 | ? | ? | 15.1µM* | ? | ?
O=C(NCCOc1ccccc1)O[C@@H]1C(=O)c2cc(Br)ccc2O[C@H]1c1ccc2c(c1)OCO2 | 7.0% | . | . | . | .
CS(=O)(=O)C1=NSC2=NC(=O)/C(=C\c3ccc(-c4ccccc4)o3)C(=N)N21 | 4.6% | 4.3% | 12µM* | 3.7% | 4.6%
CC(=O)[C@H](C(=N)C#N)C(=O)Nc1ccccc1 | -17.2%[9.22 µM] | . | . | . | .
CN(C)S(=O)(=O)c1ccc(C(=O)Nc2ccccc2C(=O)O)cc1 | 1.9% | 1.3% | 12µM* | -0.7% | 3.2%
O=C(Nc1ccc(Cc2ccncc2)cc1)c1cccs1 | -12.4% | 15.2% | ? | 2.1% | 15.9%
CCOC(=O)N1CCN(C(=O)c2cc(COc3ccc(F)cc3F)on2)CC1 | . | 18.4% | ? | ? | ?
Cc1c(C(=O)Nc2ccc3c(c2)OCCO3)cnn1C | . | ? | 10.7µM* | 3.66µM* | ?
O=C(O)C1SCCN1S(=O)(=O)c1ccc(N=NN2CCOCC2)cc1 (stereo not given) | . | -1.6% | 0.8% | 0.3% | -7.8%
CCN(CC)C(=O)C1=C(C)Nc2nc3ccccc3n2C1c1ccccc1F (stereo not given) | -12.1% | . | -1.9% | . | .

From PubChem
